Test results from PubChem BioAssay AID1468 (National Center for Advancing Translational Sciences (NCATS), 2008).
The whole screen tested about 280,000 compounds, of which about 1,100 (0.39%) were called active. Not shown: some 7% with an inconclusive outcome. Calls come from the whole dose curve; as a rule, active = well fitted inhibition curve with a large enough effect; inconclusive = small, poorly fitted or top-dose-only effect, or effect the other way; inactive = flat fitted curve, though single readings scatter. Shown is part of a subset that was picked to be rich in actives.

Target: Microtubule-associated protein tau (Homo sapiens) (UniProt P10636)
Sequence (P10636 561-689 P618L limits assumed): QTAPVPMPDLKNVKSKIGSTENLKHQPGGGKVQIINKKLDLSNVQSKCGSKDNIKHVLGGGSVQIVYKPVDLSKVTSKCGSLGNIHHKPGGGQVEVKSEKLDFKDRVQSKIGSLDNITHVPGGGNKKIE
Assay: qHTS for Inhibitors of Tau Fibril Formation, Fluorescence Polarization; note: nearly all actives have a fitted effect of over 55% in size
Details: K18 P301L tau heparin fibrillization, Alexa594 FP, 6 h; series mostly up to 57.7 µM
Procedure, shortened: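 Human tau K18 […] P301L fragment, 15 uM unlabeled plus 0.24 uM Alexa 594-labeled tau (final), with compound and 20 uM heparin in 100 mM sodium acetate pH 7; 6 hr at 37 C, then Alexa 594 FP read.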
Potency is the fitted concentration of half-maximal effect.

Potency, active:
CN(C)N=Nc1ccc2nc[nH]c2c1 8.91 µM
O=C(c1cccnc1)N(c1cc2sc(=O)oc2c2ccccc12)S(=O)(=O)c1ccccc1 17.8 µM
O=C1C(Cl)=C(N2CCOCC2)C(=O)N1c1ccccc1 28.2 µM
CC(C)c1ccc(NS(=O)(=O)c2ccc3[nH]cc(C(=O)NC4CCCC4)c(=O)c3c2)cc1 11.2 µM
c1ccc(CSc2nnc(-c3ccco3)c(-c3ccco3)n2)cc1 12.6 µM
Oc1c(C=Nc2cccc3nsnc23)ccc2ccccc12 3.98 µM
COc1cc(/C=N/NC(=O)c2ccccc2)ccc1OS(=O)(=O)c1ccccc1 35.5 µM
FC(F)(F)c1cc(Nc2nc3ccccc3c3nncn23)ccc1Cl 10 µM
O=C(Nc1ccc2ccccc2c1)Nc1ccc2snnc2c1 11.2 µM
Fc1ccc(Nc2nc(SCc3ccccc3Cl)nc3ccccc23)cc1 6.31 µM
O=C(CSc1nnnn1-c1ccc(O)cc1)N1N=C(c2ccc3ccccc3c2)CC1c1ccccc1 (centres undefined) 25.1 µM
Cn1sc(=O)c2cc(S(=O)(=O)NC3CC3)ccc21 28.2 µM

Potency, inactive:
CCN(CC(=O)NCCc1ccccc1)S(=O)(=O)c1ccccc1
CSc1nc(-c2ccccc2)nc(C(Cl)Cl)n1
CCc1ccc(NC(=O)CN2CCSc3ccc(S(=O)(=O)N4CCCC4)cc32)cc1
COc1ccc(NC(=O)Nc2ccc3nsnc3c2)cc1
Clc1ccc(CSc2nncn3c2cc2occc23)cc1
Brc1ccc(CSc2ccc(-c3ccco3)nn2)cc1
Cc1cccc(CC(=O)N2CC(=O)Nc3ccc(F)cc3C2c2ccccc2)c1 (centres undefined)
CCOc1ccccc1CNCc1c(C(=O)O)c(C)n(Cc2ccc(C)cc2)c1C
CCN(CC(=O)NCCc1ccccc1)S(=O)(=O)c1ccc(C)cc1
CCc1ccccc1NC(=O)N1CCC2(CC1)Oc1ccccc1C(=O)N2Cc1ccccc1F
Cc1c(C(=O)N2CCCC2)oc2c1-c1nn(CC(=O)NCc3ccc(OC(C)C)cc3)cc1CC2
CSc1ncc(Cl)c(C(=O)Nc2ccc(S(=O)(=O)N3CCCC(C)C3)cc2)n1 (centres undefined)
Cc1ccc(C(=O)N2c3ncnn3C3(CCCCC3)[C@@H]3CCCC[C@@H]32)cc1
COc1ccccc1Oc1nc(-c2cccnc2)nc2ccccc12
COC(=O)c1scc(-c2ccccc2)c1S(=O)(=O)Nc1ccccc1
COc1ccc(N2C(=O)CSC23C(=O)N(Cc2cccc(F)c2)c2ccccc23)cc1Cl (centres undefined)
COC(=O)c1c(NC(=O)C(C)Oc2ccc(Cl)c(C)c2)sc(C)c1C (centres undefined)
COc1ccc(N2CCN(c3nc(-c4ccccc4F)nc4ccccc34)CC2)cc1
CCC(=O)N1CCc2cc(CNC(=O)Nc3ccccc3Cl)ccc21
O=C(Nc1ccccc1)Nc1nc2ccccc2s1
Cc1cccc(C(=O)N2CCc3cc(CNC(=O)Cc4ccc(F)cc4)ccc32)c1
O=C(CCC(=O)N1CC2CCCN2c2ccccc21)NCc1ccccc1Cl (centres undefined)
COc1ccc(Cl)cc1NC(=O)C(C)Sc1nc2c(c(=O)[nH]1)CCCC2 (centres undefined)
c1ccc2c(Nc3ccncc3)nc(-c3ccoc3)nc2c1
CNc1nc(-c2ccccc2OC)nc2ccccc12
COC(=O)c1ccccc1NC(=O)c1ccc2c(=O)n3c(nc2c1)CCCCC3
COc1ccc(-c2noc(-c3ccc(N4CCN(c5ccccc5)CC4)c([N+](=O)[O-])c3)n2)cc1OC
Cc1ccc(Cl)cc1N1CCN(C(=O)CN2C(=O)COc3ccc(S(=O)(=O)N4CCOCC4)cc32)CC1
Cc1ccc(N(CC(=O)NCC(C)c2ccccc2)S(=O)(=O)N(C)C)cc1 (centres undefined)
Cc1ccc(C(=O)Nc2ccc(C(=O)O)cc2)cc1S(=O)(=O)Nc1ccccc1
COc1ccc(S(=O)(=O)NCc2cccn2Cc2cccc(C)c2)cc1Cl
O=C(O)/C=C/c1cn(-c2ccccc2)nc1-c1cccs1
Cc1ccc(C)c(S(=O)(=O)c2nnn3c2nc(N2CCOCC2)c2sccc23)c1
CCN(CC)c1ccc2c(Nc3ccccc3)c(C=O)c(=O)oc2c1
O=C(Nc1ccc(-c2nc3cc(NC(=O)c4ccccc4Cl)ccc3o2)cc1)c1ccccc1Cl
Cc1cc(C)c2oc(C(=O)Nc3ccc(S(=O)(=O)N(C)c4ccccc4)cc3)cc(=O)c2c1
CC(=O)c1cccc(S(=O)(=O)N2CCC(n3nnc4cc(F)ccc43)CC2)c1
COc1ccc2c(c1OC)C(=O)OC2c1c(O)nc(SC)n(-c2ccccc2)c1=O (centres undefined)
COc1cc2c(=O)c(S(=O)(=O)c3ccc(C(C)C)cc3)cn(Cc3ccccc3C)c2cc1OC
O=C(CSc1nc(Nc2ccc(F)c(F)c2)c2ccccc2n1)c1ccc(Cl)cc1
CCOc1ccc(CNC(=O)Cn2cc3c(n2)-c2c(oc(C(=O)N4CCCC4)c2C)CC3)cc1
COc1ccc(C2CC(=O)N(Cc3ccccc3C)c3c2c(C)nn3-c2nc(C)cc(C)n2)c(OC)c1 (centres undefined)
Cc1ccc(Cn2c(C)c3cnn(CC(=O)NCc4ccccc4)c(=O)c3c2C)cc1
CCc1ccccc1NC(=O)N1CCN(C(=O)c2nsc3ccccc23)CC1
Cc1ccc(S(=O)(=O)N2CCCc3cc(NS(=O)(=O)c4cc(C)ccc4C)ccc32)cc1
CCc1nc2cccnc2n1-c1ccc(CC(=O)Nc2c(C)cccc2C)cc1
Cc1ccc(Cn2cc(CCC(=O)NCc3ccc(OC(C)C)cc3)c3ccccc32)cc1
Cc1cccc(N2CCN(C(=O)c3cnc(N4CCCC4)nc3C)CC2)c1C
Cc1ccc(OCCSc2nc3ccc(NC(=O)COc4ccc(C)cc4)cc3s2)cc1
O=C(Nc1ccccc1)Nc1ccccc1C(=O)NCc1ccco1
O=C(CCCn1c(=O)c2cccn2c2cccnc21)NCc1ccc(F)cc1
Fc1ccc(CSc2nc(NCc3ccccc3)c3ccccc3n2)cc1
